A short description of assay [1]: NCI Yeast Anticancer Drug Screen. Data for the rad50 strain (AID 155).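 Further: 0% = growth of vehicle-only cultures of the same strain.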 The conditions noted are these: S. cerevisiae rad50 strain growth inhibition, stronger effect = higher value. A digest of the protocol: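 Genetically altered yeast (DNA repair pathway); compound treatment; growth inhibition vs vehicle ctrl.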
Assay [2] is described as follows: NCI Yeast Anticancer Drug Screen. Data for the mec2-1 strain (AID 157). The conditions noted are these: S. cerevisiae mec2-1 strain, stronger effect = higher value. A digest of the protocol: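 Readout is yeast growth inhibition, normalised to vehicle-treated controls, in the mec2-1 strain exposed to compound.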
Assay [3] in a line: NCI Yeast Anticancer Drug Screen. Data for the sgs1 mgt1 strain (AID 161).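 Further: 0% = growth of cultures given vehicle only.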 To be noted: S. cerevisiae sgs1 mgt1 strain, stronger effect = higher value. The method in brief:
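Compounds are added to genetically altered yeast, and growth is compared with cultures given vehicle alone to give percent inhibition.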

Assay [4] in a line: NCI Yeast Anticancer Drug Screen. Data for the cln2 rad14 strain (AID 165).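 Further: 0% = growth equal to vehicle treated cultures.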 To be noted: S. cerevisiae cln2 rad14 strain, stronger effect = higher value. The method in brief: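 Relative to vehicle controls, growth inhibition of compound-treated cln2 rad14 yeast was recorded.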
Assay [5] in a line: NCI Yeast Anticancer Drug Screen. Data for the bub3 strain (AID 167). To be noted: S. cerevisiae bub3 mutant strain, stronger effect = higher value. The method in brief: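 Yeast carrying a defined mutation is treated with each compound, and growth is compared with that of vehicle-exposed cells to give inhibition.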
Assay [6] in a line: NCI Yeast Anticancer Drug Screen. Data for the mlh1 rad18 strain (AID 175). To be noted: S. cerevisiae mlh1 rad18 strain growth inhibition, stronger effect = higher value. A digest of the protocol: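 Test agents were incubated with a yeast strain of defined genotype (DNA damage repair defect). Inhibition of growth was derived by comparison with vehicle-exposed cultures.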
[7] abbreviates: at 5.0 µM (retest, dose inferred, filed as 0.5).
The mark [8] stands for this setting: at 50.0 µM (retest, dose inferred, filed as 5.0).

SMILES strings stand for the structures. Compounds without any hit were thinned out: in the full panel of roughly 79,000, 15% have a hit. A number with no mark means an inactive call. Activity calls are given as the source filed them. No stated cut-off is given here; in the data, active means growth inhibition above about 70%; inactive means the rest.

Turning to `CCC[CH2][Sn]([CH2]CCC)([O]C(=O)c1cc(OC)c(OC)cc1OC)[O]C(=O)c1cc(OC)c(OC)cc1OC`, the growth inhibition in assay [1] (setting [7]) is 88% (active); in assay [1] (setting [8]) it was 88% (active); in assay [1] (at 50.0 µM), 89.8% (active); in assay [2] (setting [7]) it was 90% (active); in assay [2] (setting [8]), 90% (active); in assay [2] (at 50.0 µM), 91.5% (active). In addition, the growth inhibition in assay [3] (setting [7]) is 87% (active); in assay [3] (setting [8]), 87% (active); in assay [3] (at 50.0 µM) it was 90.1% (active); in assay [4] (setting [7]), 79% (active); in assay [4] (setting [8]), 79% (active); in assay [4] (at 50.0 µM), 91.2% (active). The growth inhibition in assay [5] (setting [7]) is 85% (active); in assay [5] (setting [8]), 85% (active); in assay [5] (at 50.0 µM), 87.2% (active); in assay [6] (setting [7]), 84% (active); in assay [6] (setting [8]), 84% (active); in assay [6] (at 50.0 µM), 89.5% (active).
For the compound `O=C(c1ccc(Cl)cc1)C1N=NCC1c1ccccc1` (stereo not drawn), the growth inhibition in assay [1] (setting [7]) was 3%; in assay [1] (setting [8]), 33%; in assay [1] (at 50.0 µM) it was -2.2%; in assay [2] (setting [7]), 9%; in assay [2] (setting [8]), 52%; in assay [2] (at 50.0 µM), 22.8%. Further, the growth inhibition was 4% in assay [3] (setting [7]); 50% in assay [3] (setting [8]); 29.2% in assay [3] (at 50.0 µM); 4% in assay [4] (setting [7]); 59% in assay [4] (setting [8]); 12.8% in assay [4] (at 50.0 µM). The growth inhibition was 4% in assay [5] (setting [7]); 85% (active) in assay [5] (setting [8]); 87% (active) in assay [5] (at 50.0 µM); -8% in assay [6] (setting [7]); 53% in assay [6] (setting [8]); 43% in assay [6] (at 50.0 µM).
`C[C@H](CCC1=NCCN1)[C@H]1CC[C@H]2[C@@H]3CC[C@@H]4C[C@H](O)CC[C@]4(C)[C@H]3C[C@H](O)[C@]12C`: the growth inhibition is 93% (active) in assay [1] (setting [7]); 99% (active) in assay [1] (setting [8]); 91.3% (active) in assay [1] (at 50.0 µM); 26% in assay [2] (setting [7]); 76% (active) in assay [2] (setting [8]); 93.1% (active) in assay [2] (at 50.0 µM). In addition, the growth inhibition is 39% in assay [3] (setting [7]); 99% (active) in assay [3] (setting [8]); 90.2% (active) in assay [3] (at 50.0 µM); 59% in assay [4] (setting [7]); 99% (active) in assay [4] (setting [8]); 87.8% (active) in assay [4] (at 50.0 µM). In addition, the growth inhibition in assay [5] (setting [7]) is -10%; in assay [5] (setting [8]) it was 99% (active); in assay [5] (at 50.0 µM) it was 91.4% (active); in assay [6] (setting [7]), 32%; in assay [6] (setting [8]), 99% (active); in assay [6] (at 50.0 µM) it was 91% (active).
Turning to `Cc1c(Cl)ccc(O)c1[N+](=O)[O-]`, the growth inhibition was 2% in assay [1] (setting [7]); 87% (active) in assay [1] (setting [8]); 91.6% (active) in assay [1] (at 50.0 µM); 2% in assay [2] (setting [7]); 86% (active) in assay [2] (setting [8]); 91.7% (active) in assay [2] (at 50.0 µM). Moreover, the growth inhibition was 3% in assay [3] (setting [7]); 82% (active) in assay [3] (setting [8]); 96.1% (active) in assay [3] (at 50.0 µM); 2% in assay [4] (setting [7]); 75% (active) in assay [4] (setting [8]); 84.8% (active) in assay [4] (at 50.0 µM). For the same compound, the growth inhibition in assay [5] (setting [7]) was 5%; in assay [5] (setting [8]) it was 93% (active); in assay [5] (at 50.0 µM), 88.8% (active); in assay [6] (setting [7]), -1%; in assay [6] (setting [8]), 97% (active); in assay [6] (at 50.0 µM), 94% (active).
On to `Cc1cc(O)c(NCCN(C)C)c2c(=O)c3ccccc3sc12`, for which the growth inhibition in assay [1] (setting [7]) was 18%; in assay [1] (setting [8]), 97% (active); in assay [1] (at 50.0 µM), 98.5% (active); in assay [2] (setting [7]), 7%; in assay [2] (setting [8]) it was 97% (active); in assay [2] (at 50.0 µM) it was 99.1% (active). Further, the growth inhibition is 8% in assay [3] (setting [7]); 98% (active) in assay [3] (setting [8]); 98.8% (active) in assay [3] (at 50.0 µM); 12% in assay [4] (setting [7]); 97% (active) in assay [4] (setting [8]); 97.8% (active) in assay [4] (at 50.0 µM). Moreover, the growth inhibition in assay [5] (setting [7]) was 6%; in assay [5] (setting [8]), 94% (active); in assay [5] (at 50.0 µM), 98% (active); in assay [6] (setting [7]), 5%; in assay [6] (setting [8]), 97% (active); in assay [6] (at 50.0 µM), 98.7% (active).
Take `O=C(/C=C/c1ccccc1)CCN1CCC2CCC(C2)C1` (stereo not drawn): the growth inhibition in assay [1] (setting [7]) was 2%; in assay [1] (setting [8]), 55%; in assay [1] (at 50.0 µM), 62.9%; in assay [2] (setting [7]), 9%; in assay [2] (setting [8]), 82% (active); in assay [2] (at 50.0 µM) it was 93% (active). In addition, the growth inhibition is 15% in assay [3] (setting [7]); 54% in assay [3] (setting [8]); 76.1% (active) in assay [3] (at 50.0 µM); 11% in assay [4] (setting [7]); 58% in assay [4] (setting [8]); 27.6% in assay [4] (at 50.0 µM). For the same compound, the growth inhibition is 3% in assay [5] (setting [7]); 79% (active) in assay [5] (setting [8]); 46.9% in assay [5] (at 50.0 µM); 8% in assay [6] (setting [7]); 81% (active) in assay [6] (setting [8]); 79.5% (active) in assay [6] (at 50.0 µM).

Source of the values: PubChem BioAssay (NCI).
